The list is not random: actives were taken first. Their share in the collection is about 4.8%.
Mdm2 MdmX PPI: inhibitors of human Mdm2-MdmX association, primary screen, cell-based, luminescence, split luciferase, SaOS-2, uHTS. Protein Mdm4 (Homo sapiens) + E3 ubiquitin-protein ligase Mdm2 (Homo sapiens), …. SaOS-2 split-luciferase Mdm2/MdmX complementation. inhibition, % at 8 µM. 3% of 330,000 active. AID 485346, 2010;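 active = inhibition of at least 50% at 8 µM in the primary screen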
Target sequence (O15151 whole entry, looked up): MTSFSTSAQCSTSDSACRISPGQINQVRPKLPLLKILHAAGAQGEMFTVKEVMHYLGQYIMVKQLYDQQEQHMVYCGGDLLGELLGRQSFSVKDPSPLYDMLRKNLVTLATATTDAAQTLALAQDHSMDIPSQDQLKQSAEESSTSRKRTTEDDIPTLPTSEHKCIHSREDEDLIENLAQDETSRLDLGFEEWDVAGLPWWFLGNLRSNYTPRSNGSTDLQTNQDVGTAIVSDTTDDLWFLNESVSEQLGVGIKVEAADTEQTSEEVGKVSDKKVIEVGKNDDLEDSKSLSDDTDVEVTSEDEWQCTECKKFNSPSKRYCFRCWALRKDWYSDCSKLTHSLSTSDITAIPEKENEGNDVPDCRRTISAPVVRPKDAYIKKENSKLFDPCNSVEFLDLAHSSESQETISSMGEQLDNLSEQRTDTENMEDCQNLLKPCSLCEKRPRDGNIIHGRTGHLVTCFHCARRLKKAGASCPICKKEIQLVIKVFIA
Target sequence (Q00987 whole entry, looked up): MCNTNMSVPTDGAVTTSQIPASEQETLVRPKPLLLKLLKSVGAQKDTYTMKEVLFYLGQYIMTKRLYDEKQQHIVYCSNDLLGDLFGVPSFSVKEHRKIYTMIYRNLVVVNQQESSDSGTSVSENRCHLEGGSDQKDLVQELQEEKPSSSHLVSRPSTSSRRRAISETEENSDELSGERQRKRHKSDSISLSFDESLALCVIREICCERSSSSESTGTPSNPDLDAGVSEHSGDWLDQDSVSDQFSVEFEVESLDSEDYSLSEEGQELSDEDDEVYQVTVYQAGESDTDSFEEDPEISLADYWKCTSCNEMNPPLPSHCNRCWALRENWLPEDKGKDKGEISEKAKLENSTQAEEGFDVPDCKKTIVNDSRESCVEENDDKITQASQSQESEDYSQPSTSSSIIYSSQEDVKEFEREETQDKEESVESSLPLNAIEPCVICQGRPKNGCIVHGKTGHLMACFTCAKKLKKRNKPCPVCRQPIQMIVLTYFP
CSC inhib: cancer stem cell viability inhibitors, primary screen, luminescence; AID 2717, 2010; cancer stem cell-like cells viability; inhibition, % at 7.5 µM; 1.1% of 300,000 active; in the data active = inhibition above about 75%; inconclusive = no clear call, values can overlap the other calls; tested in HMLE shEcad cells
MPTP inh: mitochondrial permeability transition pore inhibitors, primary screen, biochemical, isolated mouse mitochondria, absorbance; Ca2+ swelling absorbance, 30 min; inhibition, % at 10 µM; 1.4% of 360,000 active;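 active = inhibition of 50% or more, scaled per plate between neutral and stimulator controls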;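 also: 0% = DMSO wells given calcium and 100% = 1 mM EGTA wells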
Calb FLC: C. albicans growth inhibition with fluconazole, primary screen, CaCi-2 strain, Alamar Blue fluorescence; C. albicans CaCi-2 (fluconazole-resistant clinical isolate) + fluconazole, 48 h; growth inhibition, % (test concentration not listed); 0.57% of 300,000 active; AID 1979, 2009;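 active = growth inhibition above about 58% in most replicates, limit read from the data, passing the limit was not always enough; inconclusive = exactly half the replicates above a set limit; inactive = most replicates below a set limit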;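 also: all wells also contain fluconazole at 8 µg/ml as a sub-toxic cotreatment; 0% = median of DMSO wells and 100% = median of geldanamycin control wells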
Beta cell apopt: inhibitors of cytokine-induced beta cell apoptosis, primary screen, luminescence | INS-1E cytokine-induced death, ATP luminescence, 48 h; percent of positive-control rescue, neutral wells zero | protection from apoptosis, % (concentration not given with the values) | 0.8% of 300,000 active | AID 435005, 2010;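 active = Every replicate reaches about 75%, or at least half do and their mean reaches it too, limit read from the data; inconclusive = At least half of replicates reach the limit but their mean does not; inactive = Under half of replicates reach the limit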;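 also: 0% = cytokine-treated negative control wells and 100% = positive control rescue; higher means more ATP so stronger rescue from cytokine killing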
Mdm2-MdmX conf: Mdm2-MdmX complex disruptors, retested hits, confirmation, luminescence, single concentration | shares compounds with Mdm2 MdmX PPI | Mdm2-MdmX binding, luminescent assay | inhibition, % at 8 µM | 55% of 10,000 active | AID 489028, 2010; in the data active = inhibition above about 40%
FLuc counter: full-length luciferase signal inhibition, confirmation, counter-screen for Mdm2/MdmX interaction inhibitor project, cell-based, single concentration, SaOS-2. shares compounds with Mdm2 MdmX PPI. SaOS-2 full-length luciferase counterscreen, luminescence. inhibition, % at 8 µM. 77% of 6,200 active;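 active = mean inhibition at 8 µM reaching about 37%, which flags the compound as non-specific, limit read from the data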;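 also: p53-null SaOS-2 cells with luciferase driven by a doxycycline-inducible promoter; compound on cells about two nights before reading with doxycycline added after day one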
* = called active by the depositor; ? = inconclusive; . = no result shown.

SMILES	Mdm2 MdmX PPI	CSC inhib	MPTP inh	Calb FLC	Beta cell apopt	Mdm2-MdmX conf	FLuc counter
O=[N+]([O-])c1cc(S(=O)(=O)NCCN2CCOCC2)ccc1Sc1nnnn1-c1ccccc1	66*	55	1	3	-15	50*	20
COc1cc(OC)cc(-c2sc3ccc(OC)cc3c2-c2ccc(OCCN3CCCCC3)cc2)c1	63*	.	-1	.	.	19	.
COc1cccc(C(O)c2nc(-c3cc4ccccc4o3)cs2)c1 (stereo not drawn)	.	.	5	.	.	.	.
O=C(C[C@@H]1C/C=C/CC[C@@H](Cc2ccc(F)cc2)C(=O)OC[C@H](Cc2ccccc2)NC1=O)N[C@H](CO)Cc1ccccc1	-7	.	0	.	6	.	.
C=CC[C@@H](CC(=O)N(CCO)Cc1ccccc1)C(=O)N[C@H](COC(=O)[C@@H](CC=C)Cc1ccc(F)cc1)Cc1ccccc1	70*	-5	2	.	6	14	.
CCOC(=O)c1ccccc1NC(=O)CSc1ccc(-c2ccccn2)nn1	75*	-3	0	15	-4	77*	36*
Cc1cccc(CN2C(=O)/C(=C\c3ccc(C(=O)NCCCN4CCN(C)CC4)cc3)Oc3ccccc32)c1	100*	105*	3	5	22	56*	36*
CCOc1cccc2sc(NC(=O)CCS(=O)(=O)c3ccccc3)nc12	70*	-5	0	62	-15	66*	35
COc1ccc(C2=NN(C(=O)COC(=O)c3ccc(S(C)(=O)=O)c([N+](=O)[O-])c3)C(c3ccco3)C2)cc1 (stereo not drawn)	98*	96*	0	.	-11	91*	52*
Cc1nnc(SCCC(=O)Nc2ccc(F)cc2)s1	-25	-4	-1	6	-11	.	.
COCCNc1nc(Oc2ccc(C(N)=O)cc2)c2sccc2n1	.	.	1	.	.	.	.
C=CC1CN(C(=O)OCC(Cl)(Cl)Cl)C2CC3c4ccc(OC)cc4NC3C3CC1C2CO3 (stereo not drawn)	57*	33	2	-6	5	-5	.
COc1ccc(C(=O)N2CCOCC2c2cc(C(=O)NCc3ccccc3)no2)cc1 (stereo not drawn)	.	.	0	.	.	.	.
CCNc1ccc(C(=O)OCC)cc1NC(=O)c1cccc(N(C)C)c1	58*	.	1	58	.	54*	65*
O=C1c2cc(Cl)ccc2OC2(CCNCC2)C12CC(c1ccc(Cl)cc1)=NO2 (stereo not drawn)	-11	1	6	-24	6	.	.
CCCCCCCC(=O)Nc1ccc(C(=O)N/N=C/c2cccc([N+](=O)[O-])c2)cc1	88*	14	-1	-1	95*	19	.
CNc1nc(-c2ccccn2)nnc1-c1ccccc1	26	23	-3	-22	-4	.	.
CCOC(=O)C1=CCN(S(=O)(=O)c2ccc(Cl)cc2)C1c1ccc(C)cc1 (stereo not drawn)	.	.	2	.	.	.	.
COc1ccc(Cl)cc1NC(=O)CN(C)C(=O)c1cc(-c2ccncc2)nc2ccccc12	33	19	0	-5	7	.	.
COc1cc(C)cc(OC)c1OCC(=O)Nc1cc(C)on1	-16	-21	-1	.	-2	.	.
COc1cccc(/C=N/NC(=O)c2nc(-c3ccccc3)cc(-c3ccccc3)n2)c1O	51*	46	5	114*	8	20	.
CN(C)S(=O)(=O)n1cc(/C=C(\NC(=O)c2ccccc2F)C(=O)N2CCOCC2)c2ccccc21	10	2	1	?	7	.	.
CCOC(=O)c1ccc(NC(=O)c2nc[nH]c2C(=O)NC)cc1	14	19	1	-2	-6	.	.
CC(=O)NC(c1ccc(F)c(F)c1)c1nc(-c2cccs2)cs1 (stereo not drawn)	.	.	0	.	.	.	.
COc1ccccc1CNS(=O)(=O)c1ccc(S(=O)(=O)NC2CC2)cc1	-14	.	0	3	-3	.	.
O=C(/C=C/[C@H]1O[C@@H](n2cnc3c(NC(=O)c4ccccc4)ncnc32)[C@H](O)[C@@H]1O)NCc1ccc2c(c1)OCO2	.	.	-1	.	.	.	.
COc1ccc(NC(=O)Nc2cccc3c2O[C@H](CN(C)C(=O)NC(C)C)[C@@H](C)CN([C@H](C)CO)C3=O)cc1	6	-2	-1	.	-2	.	.

Screening results deposited in PubChem BioAssay by several laboratories.
